The source made the active and inactive calls.
Tests used:
[1] = E. coli DRC41 culture turbidity changes, primary screen, E. coli filamentation inducer project, strain DRC41, OD650, 48 h (AID 1152);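 note: E. coli MC1000 strain DRC41 lacking acrAB efflux pump and sulA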; details: E. coli DRC41 (acrAB sulA), higher = more signal, called active from +8 up or from −8 down
[2] = small-molecule binders of probe aLefty1, primary screen, biochemical, small-molecule microarray, 635/667 nm fluorescence (AID 1153); details: higher = more signal;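 note: score merges spot fluorescence with signal-to-noise ratio from the scanned slide images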
[3] = PSAC antagonists in infected red cells, primary screen, cell-based, P. falciparum Indochina, OD700, 1 h (AID 1154); details: P. falciparum Indochina infected RBC osmotic lysis, higher = more signal, called active from +8 up or from −8 down
[4] = PSAC antagonists in infected red cells, primary screen, cell-based, P. falciparum Indochina, OD700, 2 h (AID 1155);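 note: lysis reports solute entry through the parasite surface anion channel PSAC; channel blockers reduce lysis of infected cells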; details: P. falciparum Indochina infected erythrocytes, osmotic lysis OD700; higher = more signal, called active from +8 up or from −8 down
[5] = osmotic lysis modulators in infected erythrocytes, primary screen, PSAC antagonist project, cell-based, P. falciparum Indochina, OD700, 3 h (AID 1156); details: higher = more signal, called active from +8 up or from −8 down
[6] = PSAC antagonists in infected red cells, primary screen, cell-based, P. falciparum Indochina, OD700, 18 h (AID 1157); details: P. falciparum Indochina infected erythrocytes, osmotic lysis OD700, 18 h; higher = more signal, called active from +8 up or from −8 down
[7] = modulators of S6 phosphorylation in cells, primary screen, cell-based, A549, cytoblot, luminescence, serum-stimulated (AID 1158); details: A549 phospho-S6 cytoblot, 5 h, higher = more signal;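 note: serum-stimulated A549 lung adenocarcinoma cells; signal is phosphorylated S6 detected by cytoblot immunostaining with HRP secondary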
[8] = target: NADPH oxidase 2 (Homo sapiens) (UniProt P04839); experiment: NOX2-dependent H2O2 signal modulators, primary screen, NOX inhibitor project, cell-based, HEK293-NOX2, PMA-stimulated, Amplex Red fluorescence (AID 1159); details: 45 min, higher = more signal, called active from +8 up or from −8 down; note: test concentration not given here
Sequence of NADPH oxidase 2 (Homo sapiens) (P04839 whole entry, looked up): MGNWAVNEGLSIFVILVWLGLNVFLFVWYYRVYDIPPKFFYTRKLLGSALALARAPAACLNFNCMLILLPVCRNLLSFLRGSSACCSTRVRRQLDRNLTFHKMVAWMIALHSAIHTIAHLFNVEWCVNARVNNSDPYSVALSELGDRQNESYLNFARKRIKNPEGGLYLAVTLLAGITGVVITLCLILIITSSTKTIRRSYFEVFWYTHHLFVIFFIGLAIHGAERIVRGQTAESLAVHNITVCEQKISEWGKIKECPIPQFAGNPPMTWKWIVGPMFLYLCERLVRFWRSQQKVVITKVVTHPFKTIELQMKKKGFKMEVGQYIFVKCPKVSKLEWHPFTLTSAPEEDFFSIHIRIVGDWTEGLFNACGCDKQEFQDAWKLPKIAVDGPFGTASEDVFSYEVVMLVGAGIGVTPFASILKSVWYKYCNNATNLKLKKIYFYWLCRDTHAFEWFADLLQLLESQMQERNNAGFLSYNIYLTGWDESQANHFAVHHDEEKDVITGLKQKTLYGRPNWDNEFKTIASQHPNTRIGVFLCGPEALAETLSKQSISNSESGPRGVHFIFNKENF

[9] = target: NADPH oxidase 4 (Homo sapiens) (UniProt Q9NPH5); experiment: NOX4-dependent H2O2 signal modulators, primary screen, NOX inhibitor project, cell-based, HEK293-NOX4, tetracycline-induced, Amplex Red fluorescence (AID 1160); details: 45 min, higher = more signal, called active from +8 up or from −8 down
Sequence of NADPH oxidase 4 (Homo sapiens) (Q9NPH5 whole entry, looked up): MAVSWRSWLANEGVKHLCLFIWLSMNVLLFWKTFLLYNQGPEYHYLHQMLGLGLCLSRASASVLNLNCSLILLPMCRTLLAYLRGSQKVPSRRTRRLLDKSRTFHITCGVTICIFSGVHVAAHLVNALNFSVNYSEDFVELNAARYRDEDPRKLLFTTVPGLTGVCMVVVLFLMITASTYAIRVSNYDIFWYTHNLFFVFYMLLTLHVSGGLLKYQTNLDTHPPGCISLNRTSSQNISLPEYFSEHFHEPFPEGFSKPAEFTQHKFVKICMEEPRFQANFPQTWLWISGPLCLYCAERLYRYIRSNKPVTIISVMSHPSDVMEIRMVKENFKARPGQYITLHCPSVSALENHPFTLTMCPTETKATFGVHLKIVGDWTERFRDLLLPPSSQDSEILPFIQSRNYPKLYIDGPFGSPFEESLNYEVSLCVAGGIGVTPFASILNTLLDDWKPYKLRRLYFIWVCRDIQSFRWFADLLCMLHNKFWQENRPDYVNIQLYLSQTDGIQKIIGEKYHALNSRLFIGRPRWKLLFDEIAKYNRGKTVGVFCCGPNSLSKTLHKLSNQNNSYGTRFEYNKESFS

[10] = target: NADPH oxidase 5 (Homo sapiens) (UniProt Q96PH1); experiment: NOX5-dependent H2O2 signal modulators, primary screen, NOX inhibitor project, cell-based, HEK293-NOX5, Amplex Red fluorescence (AID 1161); details: HEK293-NOX5, ionomycin, 45 min, higher = more signal
Sequence of NADPH oxidase 5 (Homo sapiens) (Q96PH1 whole entry, looked up): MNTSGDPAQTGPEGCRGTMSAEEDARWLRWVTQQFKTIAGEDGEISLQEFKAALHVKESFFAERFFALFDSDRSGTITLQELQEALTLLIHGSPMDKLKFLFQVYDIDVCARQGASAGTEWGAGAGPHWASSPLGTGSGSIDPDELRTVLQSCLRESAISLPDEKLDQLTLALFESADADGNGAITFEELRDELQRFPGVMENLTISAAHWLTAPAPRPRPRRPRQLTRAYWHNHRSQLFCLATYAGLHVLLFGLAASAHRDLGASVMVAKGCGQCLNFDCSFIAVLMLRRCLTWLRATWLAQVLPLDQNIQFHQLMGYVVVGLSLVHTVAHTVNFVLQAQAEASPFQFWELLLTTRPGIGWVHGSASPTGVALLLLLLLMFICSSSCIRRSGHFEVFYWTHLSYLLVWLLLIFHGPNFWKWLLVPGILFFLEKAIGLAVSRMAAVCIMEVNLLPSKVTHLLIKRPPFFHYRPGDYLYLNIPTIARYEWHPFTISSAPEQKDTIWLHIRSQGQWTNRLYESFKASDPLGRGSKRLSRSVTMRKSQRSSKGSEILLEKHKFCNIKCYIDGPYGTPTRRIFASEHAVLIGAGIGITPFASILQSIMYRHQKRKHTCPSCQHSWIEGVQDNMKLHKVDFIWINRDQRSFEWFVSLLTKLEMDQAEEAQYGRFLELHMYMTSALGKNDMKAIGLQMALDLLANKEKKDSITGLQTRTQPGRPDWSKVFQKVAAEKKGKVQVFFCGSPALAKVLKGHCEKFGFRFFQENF

| Compound | z-score [1] | composite z-score [2] | z-score [3] | z-score [4] | z-score [5] | z-score [6] | z-score [7] | z-score [8] | z-score [9] | z-score [10] |
| --- | --- | --- | --- | --- | --- | --- | --- | --- | --- | --- |
| CO[C@H]1O[C@H](CO)[C@@H](OC(=O)Nc2ccccc2-c2ccccc2)[C@H](OC(=O)Nc2ccc3c(c2)OCO3)[C@H]1OC(=O)Nc1ccc2c(c1)OCO2 | 1.27 (inactive) | 0.809 | 6.03 (inactive) | 1.08 (inactive) | 0.52 (inactive) | 0.666 (inactive) | -0.0053 | -2.21 (inactive) | -1.18 (inactive) | -2.42 |
| COC(=O)C(CC#Cc1ccc2c(c1)[C@]1(C(=O)N2)[C@H](c2ccccc2OCCO)N2[C@H](c3ccccc3)[C@H](c3ccccc3)OC(=O)[C@H]2[C@@H]1C(=O)NC[C@H](O)c1ccccc1)C(=O)OC | 0.345 (inactive) | 0.964 | 2.45 (inactive) | 1.18 (inactive) | 0.984 (inactive) | 0.957 (inactive) | 1.54 | 1.63 (inactive) | 1.03 (inactive) | 1.34 |
| CCOC(=O)C[C@H]1[C@H](OC(=O)Cc2ccc3c(c2)OCO3)[C@@H](NC(=O)Cc2ccc(OC)cc2)c2cc(OCCCO)ccc2N1C(=O)c1ccc2ccccc2n1 | 2.96 (inactive) | 0.0889 | 3.63 (inactive) | -0.486 (inactive) | -1.03 (inactive) | -1.01 (inactive) | 1.29 | -1.03 (inactive) | 1.04 (inactive) | 1.05 |
| CC(C)C(=C=CC[C@H](O)c1cccc(OCCO)c1)C[C@H](O)c1cc(Cl)cc(Cl)c1O | 0.321 (inactive) | 0.0999 | 14.5 (active) | 2.25 (inactive) | 0.667 (inactive) | 0.847 (inactive) | 1.53 | -1.01 (inactive) | -0.881 (inactive) | -1.83 |
| COC(=O)c1nc2oc1CC[C@@H](CO)NC(=O)N(C)Cc1cnnn1C[C@H](Cc1ccccc1)NC2=O | 2.17 (inactive) | -0.101 | 1.23 (inactive) | 0.656 (inactive) | 1.2 (inactive) | 0.409 (inactive) | 0.688 | -0.524 (inactive) | 1.35 (inactive) | 0.371 |
| C=C(/C(=C/C[C@H](OC(C)=O)c1cccc(OCCO)c1)c1cnc2ccccc2c1)C(C)C | -0.0902 (inactive) | -0.0141 | 18.7 (active) | 3.44 (inactive) | 1.67 (inactive) | 1.12 (inactive) | -0.343 | 0.175 (inactive) | -0.456 (inactive) | -0.923 |
| CC1CC/C=C\[C@H]2OC34C=CCN(c5ccc(Cl)cc5)C(=O)[C@H]3N(CCCCCO)C(=O)[C@]4(C)C2C(=O)O1 (stereo not given in full) | -0.351 (inactive) | -0.101 | -0.585 (inactive) | 0.231 (inactive) | -0.175 (inactive) | 0.0119 (inactive) | -0.157 | 0.57 (inactive) | -0.261 (inactive) | 1.05 |
| O=C1NC(=O)C2C1C=CC(C(O)c1ccco1)N2Nc1ccccn1 (stereo not given) | -1.23 (inactive) | -0.145 | -0.379 (inactive) | 0.74 (inactive) | -0.314 (inactive) | 0.581 (inactive) | -1.19 | -1.35 (inactive) | -2.89 (inactive) | -1.78 |
| COCCOC(=O)N1C(=O)[C@@]2(c3cc(C#CC4=CCCCC4)ccc31)[C@H](C(N)=O)[C@H]1C(=O)O[C@H](c3ccccc3)[C@H](c3ccccc3)N1[C@@H]2c1ccccc1OCCO | -0.172 (inactive) | 0.199 | 3.63 (inactive) | 2.55 (inactive) | 0.629 (inactive) | 2.15 (inactive) | -0.332 | 2.16 (inactive) | 0.932 (inactive) | 1.42 |
| O=C1O[C@@H](c2ccccc2)[C@@H](c2ccccc2)N2[C@@H](c3ccc(O)cc3)[C@]3(C(=O)Nc4ccc(C#CC5=CCCCC5)cc43)[C@@H](C(=O)NC[C@H](O)c3ccccc3)[C@H]12 | 1.22 (inactive) | 0.15 | 0.622 (inactive) | 0.347 (inactive) | -0.853 (inactive) | 0.933 (inactive) | 0.0825 | 1.22 (inactive) | 0.53 (inactive) | 0.909 |
| COC(=O)c1ccc([C@H](NC(=O)c2ccco2)[C@]2(C)C[C@H]2C2CCCCC2)cc1 | -2.39 (inactive) | 0.527 | 16.4 (active) | 2.52 (inactive) | 1.33 (inactive) | 1.3 (inactive) | -0.357 | -0.803 (inactive) | -2.56 (inactive) | 0.289 |
| C[C@H]1NC(=O)[C@@]23C(=O)N[C@@H](Cc4ccccc4)C2[C@H](C)[C@@]2(C)O[C@H]2C3/C=C/C/C=C\CNC(=O)[C@H](Cc2ccccc2)NC1=O (stereo not given in full) | -0.213 (inactive) | -0.0378 | 0.874 (inactive) | 0.577 (inactive) | 0.395 (inactive) | 0.33 (inactive) | -0.271 | 1.63 (inactive) | -1.2 (inactive) | 0.201 |
| CCCC[C@@H](O)C1=C(COc2ccccc2)C[C@H]2C(=O)N(C)C(=O)[C@H]2[C@H]1CO | 2.41 (inactive) | -0.274 | 4.68 (inactive) | -0.35 (inactive) | 0.241 (inactive) | -1.53 (inactive) | 1.56 | -0.69 (inactive) | 0.449 (inactive) | 0.187 |
| CC=CC(O)C1C=CC2C(=O)N(c3ccccc3)C(=O)C2N1Nc1ccccc1F (stereo not given) | -0.857 (inactive) | 0.762 | 4.36 (inactive) | 1.24 (inactive) | 0.164 (inactive) | 0.512 (inactive) | -0.819 | -1.11 (inactive) | -2.88 (inactive) | -2 |
| CC(C)(C)N1CC=CC23O[C@@H]4C=CCOC(=O)[C@@H]4[C@H]2C(=O)N(CCCCCCO)[C@@H]3C1=O (stereo not given in full) | -0.348 (inactive) | -0.108 | 1.69 (inactive) | 0.127 (inactive) | 0.935 (inactive) | 0.381 (inactive) | -0.613 | 0.959 (inactive) | -0.503 (inactive) | 1.47 |
| COCCCNC(=O)[C@@]1(Cc2ccccc2N=[N+]=[N-])COC(c2ccc(OCCCO)cc2)=N1 | 1.21 (inactive) | 0.35 | 27.4 (active) | 16.4 (active) | 2.03 (inactive) | 2.36 (inactive) | -0.44 | -1.62 (inactive) | 0.528 (inactive) | -0.146 |
| NC(N)=NCCCn1cc(CNC(=O)[C@@H](N)Cc2ccccc2)nn1 | -0.929 (inactive) | -0.0171 | -0.174 (inactive) | 0.0333 (inactive) | -0.561 (inactive) | 0.36 (inactive) | 0.243 | -2 (inactive) | 0.227 (inactive) | -0.264 |
| COc1cccc(/C=C/C=O)c1 | 1.46 (inactive) | 0.212 | 0.206 (inactive) | -0.11 (inactive) | -0.648 (inactive) | -0.0641 (inactive) | 0.0159 | -0.759 (inactive) | -0.228 (inactive) | 0.985 |
| CN1C(=O)C2C=CC(C(O)c3cccc4ccccc34)N(N3CCCCC3)C2C1=O (stereo not given) | -1.57 (inactive) | -0.0798 | 0.669 (inactive) | 0.958 (inactive) | -0.284 (inactive) | 0.878 (inactive) | -1.32 | -0.671 (inactive) | -1.97 (inactive) | -0.766 |
| C=CC[C@@]1(C(=O)N2CCOCC2)N=C(c2ccc(OCCCO)cc2)O[C@@H]1c1ccccc1CN=[N+]=[N-] | -0.124 (inactive) | 0.789 | 21.5 (active) | 4.83 (inactive) | 1.61 (inactive) | 0.986 (inactive) | 0.36 | -0.305 (inactive) | 0.645 (inactive) | -1.07 |
| O=C1C=C(c2ccccc2)C(=O)c2ccc([C@H]3Oc4ccccc4S(=O)(=O)N4CCC[C@@H]34)cc21 | 0.864 (inactive) | -0.08 | 2.45 (inactive) | 0.0567 (inactive) | -0.37 (inactive) | -0.236 (inactive) | 0.208 | 0.398 (inactive) | -5.41 (inactive) | -6.41 |
| CCOC(=O)C1=CC[C@@H](c2cccc(Cl)c2)N(S(=O)(=O)c2ccc(C)cc2)C1 | 0.065 (inactive) | 0.0166 | 2.31 (inactive) | -0.389 (inactive) | -0.423 (inactive) | -1.89 (inactive) | 1.02 | 0.201 (inactive) | -0.927 (inactive) | -0.736 |
| CC(=O)NCCCC[C@@H]1NC(=O)[C@H]2C[C@@H](C(=O)NCCCC[N+](C)(C)C)[C@@H](c3cccc(OCCO)c3)N2C1=O | 0.485 (inactive) | 0.165 | 2.46 (inactive) | 0.331 (inactive) | -1.58 (inactive) | 0.374 (inactive) | -0.611 | -1.23 (inactive) | -0.477 (inactive) | -1.08 |

— PubChem BioAssay
